# Measured values: PubChem BioAssay (NCI)
# Compounds without any hit were thinned out: in the full panel of roughly 83,000, 20% have a hit.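 Compound tested at a single concentration for 48 hours in 96-well plates; a percent growth value below 10 was scored as active.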 A number with no mark means an inactive call. The source made the active and inactive calls.
# Tested on: SK-MEL-5 melanoma
# Assay: NCI-60 one-dose screen, 48 h (100 = growth as untreated, 0 = no growth, -100 = all killed)
# Settings: 10 µM unless noted
row,SMILES,growth
1,COc1ccccc1-c1ccc2c(N)c(C(=O)c3ccc4c(c3)OCO4)sc2n1,56.6%
2,CC(=O)C1=C(O)C=C2Oc3c(C(=O)/C=C/c4cc(C(F)(F)F)cc(C(F)(F)F)c4)c(O)c(C)c(O)c3[C@]2(C)C1=O,-93.9% (active)
3,CC/C=C\C[C@H](O)C/C=C1/C(=O)C=C[C@@H]1C/C=C\CCCC(=O)NC(C)C,-69.8% (active)
4,COc1ccc(C(=O)c2sc3nc4c(cc3c2N)CCCC4)cc1OC,-11.4% (active)
5,CS(CCCCN=C=S)=NC(=O)c1c(F)c(F)c(F)c(F)c1F (stereo not drawn),96.1%
6,COc1ccc(-c2c(C)noc2-c2ccc(O)cc2O)cc1,80.4%
7,COc1ccc(C(=O)c2sc3nc(-c4ccccc4OC)ccc3c2N)cc1OC,8.53% (active)
8,NC1=CC(=O)C(=O)c2ccccc21,77.5%
9,COc1ccc(C(=O)c2sc3nc4c(c(C(F)(F)F)c3c2N)CN(C(C)=O)CC4)cc1OC,77.6%
10,COc1cc(C(=O)/C=C/c2c(C)n([O-])c3ccc(C)cc3[n+]2=O)cc(OC)c1OC,89%
11,COc1cc(C2C(C(=O)c3cccs3)=C(O)C(=O)N2CCN2CCOCC2)cc(OC)c1OC (stereo not drawn),96.1%
12,COC(=O)C12C3C(=O)N(c4ccc(OC)cc4)C(=O)C3C(c3cn(-c4ccccc4)nc3C)N1[C@H](c1cn(-c3ccccc3)nc1C)[C@@H]1C(=O)N(c3ccc(OC)cc3)C(=O)[C@@H]12 (stereo partly drawn),99.7%
13,COc1cc(C2CC(=O)Nc3c2cnn3Cc2ccco2)cc2c1OCCO2 (stereo not drawn),75.5%
14,COc1ccc(C2CC(=O)Nc3c2c(C)nn3-c2nc3ccccc3[nH]2)cc1 (stereo not drawn),95.5%
15,CCn1cc2c(cc1=O)-c1nc3ccccc3c3ccnc(c13)C2=O,42.8%
16,NCc1cn2cc(Cl)sc2n1,103%
17,CCOc1ccc(Nc2nc(-c3c(C)nc4ncccn34)cs2)cc1,-11.6% (active)
18,N#CC1=C(N)Oc2c(ccc3ccccc23)C1c1cccs1 (stereo not drawn),-35.9% (active)
19,CCOC(=O)C12CCCC1=CC(=O)CC2 (stereo not drawn),103%
20,CCCC(=O)Oc1ccc(/C(=C(/CC)Cc2ccccc2)c2ccc(OCCN3CCCC3)cc2)cc1,66.2%

row,SMILES,growth
1,C=C1CCC2C3(C)COC(c4ccc(OC)cc4Br)OC3CCC2(C)C1/C=C/C1=CCOC1=O (stereo not drawn),45.3%
2,CS(=O)(=O)c1c(Nc2ccccc2)n[nH]c1N,101%
3,CC/C=C\C[C@H](O)C/C=C1/C(=O)C=C[C@@H]1C/C=C\CCCC(N)=O,-94.8% (active)
4,CCN(CC)C12CCCCC1(C)C(C#N)(C#N)C(C#N)=C(N)O2 (stereo not drawn),116%
5,O=C1c2c[n+](Cc3ccccc3)ccc2-c2nc3ccccc3c3ccnc1c23,-93.9% (active)
6,Cc1nn(-c2nc3ccccc3[nH]2)c2c1C(c1ccc3c(c1)OCO3)CC(=O)N2 (stereo not drawn),12.4%
7,O=c1ccc2cc3ccccc3cc2[nH]1,80.8%
8,O=C(Nc1cccc2[nH]c(C(F)(F)F)nc12)c1ccc(Br)cc1F,-32.8% (active)
9,COc1cc(-c2cnc3nonc3n2)c(OC)c2c1OCO2,96.2%
10,COc1cnc2c(c1)C(=O)c1c-2n(CCCBr)c(=O)c2cc([N+](=O)[O-])ccc12,-82.6% (active)
11,Clc1cccc(Nc2nc(Nc3cnc4ccccc4c3)c3[nH]cnc3n2)c1,53%
12,COc1cc(C2CC(=O)c3c(C)nn(-c4nc5ccccc5[nH]4)c3C2)cc(OC)c1OC (stereo not drawn),87.1%
13,CC(C)Oc1nc2c(c(=O)n(C)c(=O)n2C)n1C,104%
14,CC/C=C\C[C@H](F)C/C=C1/C(=O)C=C[C@@H]1C/C=C\CCCC(=O)OC,-81.8% (active)
15,Cc1ccn2c(-c3csc(Nc4cccc(O)c4)n3)c(C)nc2c1,-42.9% (active)
16,O=C(/C=C/c1cc2ccccc2[nH]c1=O)/C=C/c1cc2ccccc2[nH]c1=O,-22.8% (active)
17,COc1ccc(-c2cnoc2-c2cc(OC)c3c(c2)OCCO3)cc1,-27.8% (active)
18,CC/C(Cc1ccccc1)=C(\c1ccc(OCCN2CCCC2)cc1)c1ccc(OC(C)=O)cc1,69.6%
19,C[C@]12C[C@@H](c3ccoc3)OC(=O)[C@@H]1CC[C@]1(C)[C@@H]2CC[C@@H](O)[C@]1(C)O,76.2%

# Tested on: UACC-62 melanoma
# Assay: as above
# Settings: 10 µM unless noted
row,SMILES,growth
1,COc1ccccc1-c1ccc2c(N)c(C(=O)c3ccc4c(c3)OCO4)sc2n1,42%
2,CC(=O)C1=C(O)C=C2Oc3c(C(=O)/C=C/c4cc(C(F)(F)F)cc(C(F)(F)F)c4)c(O)c(C)c(O)c3[C@]2(C)C1=O,-64.8% (active)
3,CC/C=C\C[C@H](O)C/C=C1/C(=O)C=C[C@@H]1C/C=C\CCCC(=O)NC(C)C,-61% (active)
4,COc1ccc(C(=O)c2sc3nc4c(cc3c2N)CCCC4)cc1OC,36.2%
5,CS(CCCCN=C=S)=NC(=O)c1c(F)c(F)c(F)c(F)c1F (stereo not drawn),51.9%
6,COc1ccc(-c2c(C)noc2-c2ccc(O)cc2O)cc1,90.7%
7,COc1ccc(C(=O)c2sc3nc(-c4ccccc4OC)ccc3c2N)cc1OC,67.8%
8,NC1=CC(=O)C(=O)c2ccccc21,39.4%
9,COc1ccc(C(=O)c2sc3nc4c(c(C(F)(F)F)c3c2N)CN(C(C)=O)CC4)cc1OC,83.6%
10,COc1cc(C(=O)/C=C/c2c(C)n([O-])c3ccc(C)cc3[n+]2=O)cc(OC)c1OC,54%
11,COc1cc(C2C(C(=O)c3cccs3)=C(O)C(=O)N2CCN2CCOCC2)cc(OC)c1OC (stereo not drawn),106%
12,COC(=O)C12C3C(=O)N(c4ccc(OC)cc4)C(=O)C3C(c3cn(-c4ccccc4)nc3C)N1[C@H](c1cn(-c3ccccc3)nc1C)[C@@H]1C(=O)N(c3ccc(OC)cc3)C(=O)[C@@H]12 (stereo partly drawn),96.8%
13,COc1cc(C2CC(=O)Nc3c2cnn3Cc2ccco2)cc2c1OCCO2 (stereo not drawn),75.8%
14,CCn1cc2c(cc1=O)-c1nc3ccccc3c3ccnc(c13)C2=O,37.9%
15,NCc1cn2cc(Cl)sc2n1,110%
16,N#CC1=C(N)Oc2c(ccc3ccccc23)C1c1cccs1 (stereo not drawn),29.3%
17,CCOC(=O)C12CCCC1=CC(=O)CC2 (stereo not drawn),102%

row,SMILES,growth
1,CCCC(=O)Oc1ccc(/C(=C(/CC)Cc2ccccc2)c2ccc(OCCN3CCCC3)cc2)cc1,23.7%
2,C=C1CCC2C3(C)COC(c4ccc(OC)cc4Br)OC3CCC2(C)C1/C=C/C1=CCOC1=O (stereo not drawn),61.9%
3,CS(=O)(=O)c1c(Nc2ccccc2)n[nH]c1N,92.4%
4,CC/C=C\C[C@H](O)C/C=C1/C(=O)C=C[C@@H]1C/C=C\CCCC(N)=O,-45.8% (active)
5,Cc1nn(-c2nc3ccccc3[nH]2)c2c1C(c1ccc3c(c1)OCO3)CC(=O)N2 (stereo not drawn),27.3%
6,O=c1ccc2cc3ccccc3cc2[nH]1,66.4%
7,O=C(Nc1cccc2[nH]c(C(F)(F)F)nc12)c1ccc(Br)cc1F,-1.06% (active)
8,COc1cc(-c2cnc3nonc3n2)c(OC)c2c1OCO2,106%
9,Clc1cccc(Nc2nc(Nc3cnc4ccccc4c3)c3[nH]cnc3n2)c1,47.9%
10,COc1cc(C2CC(=O)c3c(C)nn(-c4nc5ccccc5[nH]4)c3C2)cc(OC)c1OC (stereo not drawn),90.8%
11,CC(C)Oc1nc2c(c(=O)n(C)c(=O)n2C)n1C,96.5%
12,CC/C=C\C[C@H](F)C/C=C1/C(=O)C=C[C@@H]1C/C=C\CCCC(=O)OC,-49.4% (active)
13,Cc1ccn2c(-c3csc(Nc4cccc(O)c4)n3)c(C)nc2c1,21.5%
14,O=C(/C=C/c1cc2ccccc2[nH]c1=O)/C=C/c1cc2ccccc2[nH]c1=O,13.5%
15,COc1ccc(-c2cnoc2-c2cc(OC)c3c(c2)OCCO3)cc1,13.4%
16,CC/C(Cc1ccccc1)=C(\c1ccc(OCCN2CCCC2)cc1)c1ccc(OC(C)=O)cc1,43.9%
17,C[C@]12C[C@@H](c3ccoc3)OC(=O)[C@@H]1CC[C@]1(C)[C@@H]2CC[C@@H](O)[C@]1(C)O,76.1%
